The values below come from PMC5540273 (PLoS ONE, 2017).

Test systems include EPHA2; EPHA3; EPHA4; EPHA5; EPHA6; EPHA7; EPHA8; EPHB1; EPHB2; EPHB3; EPHB4; EPHB6; ERBB2; ERBB3; ERBB4.
Conditions in all cases: concentration: 1 μM, replicates: in singlicate; n = 1
In a further experiment the test system is T1, ERK1.
T1 construct: gene MAPK3

A further experiment has as its system T2, ERK2.
T2 construct: gene MAPK1

The subject of the next experiment is T3, ERK3.
T3 construct: gene MAPK6

Another experiment has as its system T4, ERK4.
T4 construct: gene MAPK4

The test system of another experiment is T5, ERK5.
T5 construct: gene MAPK7
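Note: KINOMEscan kinase panel screen.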

In the case of `COc1ccc2cc(-c3nc(-c4ccccc4C(C)C)[nH]c3-c3ccncc3)ccc2c1` [SB-660566], the “%Inh” value with EPHA2 turned out to be 0%; in the experiment with EPHA3, 0%; with EPHA4 it was 25%; with EPHA5 it was 0%; in the experiment on EPHA6, 30%; in the experiment with EPHA7, 15%. For the same compound, the “%Inh” value was found to be 13% in the experiment on EPHA8; 4% in the experiment with EPHB1; 15% with EPHB2; 28% in the experiment with EPHB3; 6% with EPHB4; 0% in the experiment on EPHB6. The “%Inh” value in the experiment on ERBB2 is given as 5%; with ERBB3, 0%; in the experiment on ERBB4 it was 52%; with ERK1, 0%; in the experiment with ERK2 it was 0%; in the experiment on ERK3, 0%. Moreover, the “%Inh” value with ERK4 turned out to be 15%; in the experiment with ERK5 it was 0%.
Turning to `Cn1cncc1-c1cc2c(Nc3ccc(OCc4ccccc4)cc3)ncnc2cn1` [GW281179], the “%Inh” value in the experiment with EPHA2 came out at 13%; in the experiment on EPHA3, 0%; with EPHA4, 6%; with EPHA5 it was 0%; in the experiment with EPHA6 it was 14%; in the experiment with EPHA7, 9%. Also, the “%Inh” value in the experiment on EPHA8 worked out at 11%; in the experiment with EPHB1, 21%; in the experiment with EPHB2 it was 0%; in the experiment with EPHB3, 25%; in the experiment on EPHB4, 17%; in the experiment with EPHB6, 21%. Moreover, the “%Inh” value was 99.6% in the experiment on ERBB2; 75% in the experiment on ERBB3; 70% in the experiment on ERBB4; 0% with ERK1; 0% with ERK2; 0% in the experiment with ERK3. Also, the “%Inh” value in the experiment with ERK4 and in the experiment on ERK5 was 0% throughout.
Regarding `Cc1ccc(NC(=O)Nc2ccc(Cl)c(C(F)(F)F)c2)cc1-c1ccc(C(=O)Nc2ccncc2)cc1` [GSK1398470], the “%Inh” value in the experiment with EPHA2 was 17%; in the experiment on EPHA3 it was 19%; with EPHA4, 7%; in the experiment with EPHA5, 7%; in the experiment with EPHA6 it was 20%; in the experiment on EPHA7, 15%. Besides, the “%Inh” value is 26% in the experiment with EPHA8; 23% in the experiment on EPHB1; 17% with EPHB2; 19% in the experiment on EPHB3; 12% in the experiment with EPHB4; 18% with EPHB6. Moreover, the “%Inh” value was 0% in the experiment with ERBB2; 0% with ERBB3; 6% in the experiment on ERBB4; 15% with ERK1; 12% in the experiment on ERK2; 10% in the experiment on ERK3. The “%Inh” value with ERK4 is 10%; in the experiment on ERK5, 0%.
Take `CS(=O)(=O)CCNCc1nc(-c2ccc3ncnc(Nc4ccc(OCc5ccccc5)c(Cl)c4)c3c2)cs1.Cl` [GW582764]: the “%Inh” value in the experiment with EPHA2 worked out at 10%; in the experiment on EPHA3, 0%; with EPHA4, 0%; in the experiment on EPHA5 it was 0%; in the experiment with EPHA6 it was 7%; in the experiment with EPHA7 it was 0%. Moreover, the “%Inh” value in the experiment with EPHA8 was 8%; in the experiment on EPHB1 it was 0%; in the experiment with EPHB2, 0%; in the experiment with EPHB3, 11%; in the experiment with EPHB4, 8%; in the experiment on EPHB6 it was 0%. Besides, the “%Inh” value in the experiment on ERBB2 amounted to 100%; in the experiment with ERBB3 it was 58%; in the experiment on ERBB4, 97.8%; with ERK1, 0%; with ERK2, 0%; in the experiment on ERK3, 0%. Besides, the “%Inh” value with ERK4 and with ERK5 was 0% each time.
On to `CC(=O)c1c(C)c2cnc(Nc3ccn(C)n3)nc2n(C2CCCC2)c1=O`, for which the “%Inh” value with EPHA2, in the experiment with EPHA3, in the experiment on EPHA4, in the experiment on EPHA5, with EPHA6 and in the experiment on EPHA7 was 0% in each case. Besides, the “%Inh” value in the experiment on EPHA8 is recorded as 0%; in the experiment with EPHB1, 0%; in the experiment with EPHB2, 15%; in the experiment with EPHB3, 0%; with EPHB4, 0%; in the experiment with EPHB6 it was 6%. The “%Inh” value in the experiment on ERBB2 is recorded as 0%; in the experiment on ERBB3 it was 0%; in the experiment with ERBB4, 0%; in the experiment on ERK1, 0%; in the experiment with ERK2 it was 0%; with ERK3, 15%. The “%Inh” value with ERK4 is 17%; in the experiment with ERK5 it was 9%.
`CNc1nc(-c2ccc3c(N)n[nH]c3c2)cc(N2C[C@@H](C(=O)Nc3ccccc3)CC[C@H]2C)n1` [GSK2298859]: the “%Inh” value in the experiment with EPHA2 turned out to be 0%; with EPHA3 it was 18%; in the experiment with EPHA4 it was 8%; in the experiment on EPHA5, 0%; with EPHA6, 0%; in the experiment with EPHA7 it was 1%. Moreover, the “%Inh” value is given as 5% with EPHA8; 0% with EPHB1; 0% in the experiment with EPHB2; 9% in the experiment on EPHB3; 14% with EPHB4; 9% in the experiment with EPHB6. The “%Inh” value in the experiment with ERBB2 is on record as 12%; in the experiment with ERBB3 it was 0%; with ERBB4 it was 19%; in the experiment on ERK1 it was 0%; in the experiment with ERK2 it was 0%; with ERK3 it was 6%. In addition, the “%Inh” value in the experiment on ERK4 and in the experiment with ERK5 was 0% each time.
With `CC(C)c1cc(-c2ccc3c(N)n[nH]c3c2)nc(N)n1` [GSK2250882], the “%Inh” value with EPHA2 turned out to be 17%; in the experiment with EPHA3, 11%; in the experiment with EPHA4, 16%; in the experiment with EPHA5 it was 0%; with EPHA6 it was 17%; in the experiment with EPHA7, 3%. For the same compound, the “%Inh” value in the experiment on EPHA8 is on record as 8%; with EPHB1 it was 17%; with EPHB2, 0%; in the experiment on EPHB3, 29%; with EPHB4, 18%; in the experiment with EPHB6, 4%. Moreover, the “%Inh” value with ERBB2 is 25%; in the experiment on ERBB3 it was 0%; in the experiment on ERBB4 it was 0%; in the experiment with ERK1 it was 1%; in the experiment with ERK2, 0%; with ERK3, 0%. Moreover, the “%Inh” value in the experiment with ERK4 is 26%; in the experiment with ERK5 it was 0%.
Consider `COC(=O)c1cccc(NC(=O)NC2CCN(c3ccnc(Nc4ccc(F)cc4)n3)C2)c1` (stereo not shown) [GSK1379725], for which the “%Inh” value with EPHA2 is on record as 16%; with EPHA3 it was 0%; with EPHA4, 5%; with EPHA5, 0%; in the experiment on EPHA6, 0%; with EPHA7, 0%. For the same compound, the “%Inh” value turned out to be 0% in the experiment with EPHA8; 8% in the experiment on EPHB1; 14% in the experiment on EPHB2; 0% in the experiment on EPHB3; 0% in the experiment on EPHB4; 0% in the experiment on EPHB6. In addition, the “%Inh” value in the experiment on ERBB2 was found to be 16%; in the experiment on ERBB3, 0%; in the experiment on ERBB4 it was 0%; in the experiment with ERK1, 0%; with ERK2, 0%; in the experiment on ERK3 it was 0%. Further, the “%Inh” value in the experiment with ERK4 and with ERK5 was 0% in each case.
Take `O=C(Nc1n[nH]c2nc(-c3ccco3)c(Br)cc12)C1CCN(Cc2ccccc2)C1.O=C(O)[C@H](O)[C@@H](O)C(=O)O` (stereo not shown) [SB-742034]: the “%Inh” value in the experiment on EPHA2 is given as 0%; in the experiment on EPHA3, 16%; in the experiment on EPHA4, 1%; with EPHA5, 6%; with EPHA6 it was 0%; with EPHA7, 7%. Besides, the “%Inh” value in the experiment on EPHA8 was 0%; in the experiment on EPHB1, 7%; with EPHB2 it was 17%; in the experiment on EPHB3, 11%; in the experiment on EPHB4, 0%; in the experiment with EPHB6, 34%. Also, the “%Inh” value in the experiment on ERBB2 amounted to 0%; in the experiment on ERBB3, 0%; in the experiment on ERBB4, 13%; with ERK1, 8%; in the experiment with ERK2, 1%; with ERK3, 0%. Further, the “%Inh” value in the experiment on ERK4 and in the experiment on ERK5 was 0% each time.
In the case of `CN1c2ccc(-c3ccc(C(N)=O)cc3)cc2-c2[nH]ncc2S1(=O)=O`, the “%Inh” value in the experiment on EPHA2 is reported as 0%; in the experiment with EPHA3, 0%; with EPHA4, 0%; with EPHA5, 4%; in the experiment with EPHA6, 5%; in the experiment with EPHA7, 0%. Besides, the “%Inh” value is given as 0% with EPHA8; 0% with EPHB1; 0% with EPHB2; 5% in the experiment with EPHB3; 18% in the experiment on EPHB4; 23% in the experiment on EPHB6. In addition, the “%Inh” value in the experiment on ERBB2 is reported as 12%; with ERBB3 it was 14%; in the experiment on ERBB4, 14%; in the experiment with ERK1 it was 0%; with ERK2, 4%; with ERK3, 0%. The “%Inh” value in the experiment with ERK4 and in the experiment on ERK5 was 0% throughout.
As to `c1ccc(-c2ccnc3[nH]ccc23)cc1` [SB-693578], the “%Inh” value in the experiment on EPHA2 was determined as 0%; in the experiment on EPHA3, 0%; in the experiment with EPHA4, 12%; with EPHA5, 0%; in the experiment on EPHA6, 0%; in the experiment on EPHA7 it was 18%. The “%Inh” value is given as 26% in the experiment on EPHA8; 13% in the experiment with EPHB1; 0% in the experiment on EPHB2; 4% with EPHB3; 1% in the experiment with EPHB4; 29% in the experiment with EPHB6. Moreover, the “%Inh” value in the experiment with ERBB2 is recorded as 33%; with ERBB3 it was 14%; with ERBB4, 0%; in the experiment on ERK1, 0%; in the experiment on ERK2 it was 3%; in the experiment with ERK3, 0%. The figures for the “%Inh” value with ERK4 and in the experiment with ERK5 were 1% and 0%, respectively.
